Results filed as inconclusive are left out. Active and inactive are the calls of the source. Rule for the calls: active = hit-call score of the fitted dose curve at least 0.9, where 1 is the maximum; inconclusive = response in the unintended direction; inactive = score below 0.9.
Target: human Protein Kinase C, zeta (PKCz), PRKCZ (gene 5590) (UniProt Q05513)
Assay: NVS_ENZ_hPKCz: NovaScreen (NVS) Enzymatic Assay for human Protein Kinase C, zeta (PKCz)
Experimental: NVS_ENZ_hPKCz is a biochemical, single-readout assay that uses extracted gene-proteins in a cell-free assay. Measurements were taken 1 hour after chemical dosing in a 384-well plate.NVS_ENZ_hPKCz is one of one assay component(s) measured or calculated from the NVS_ENZ_hPKCz assay. It is designed to make measurements of enzyme activity, a form of enzyme reporter, as detected with fluorescence intensity signals by Fluorescence and electrophoretic mobility shift technology.Data from the assay component NVS_ENZ_hPKCz was analyzed into 1 assay endpoint. This assay endpoint, NVS_ENZ_hPKCz, was analyzed in the positive analysis fitting direction relative to DMSO as the negative control and baseline of activity. Using a type of enzyme reporter, loss-of-signal activity can be used to understand changes in the enzymatic activity as they relate to the gene PRKCZ. Furthermore, this assay endpoint can be referred to as a primary readout, because this assay has produced multiple assay endpoints where this one serves a enzymatic activity function. To generalize the intended target to other relatable targets, this assay endpoint is annotated to the kinase intended target family, where the subfamily is serine/threonine kinase.
Binding assays used specific radioligands (tritiated, iodinated) with non-radioactive competitive displacement ligands in agonist or antagonist protocols (as indicated) and various reference compounds and inhibitors to titrate specific binding to receptors and transporters. Most enzyme assays (CYPs, kinases, phosphatases, proteases, HDACs) used recombinant protein and specific substrates (fluorescence mostly, some colorimetric and radioactive) and inhibitors, followed by a biochemical separation of substrate and product. All assays for the biochemical HTS were initially run in duplicate at a single concentration (10 uM for CYP450 assays and 25 uM for all others). Assay-chemical combinations meeting a pre-defined threshold (e.g., 30% inhibition and other criteria defined below) were then run in singleton concentration-response format with maximum concentration of 20 uM for CYPs and 50 uM for all others. Each assay was run with positive and negative controls, and concurrent controls on every plate. The follow-up (secondary) screen tested active chemical-pairs in concentration series, as well as a few additional assays not tested in the primary screen, some selected negative inactives, and several cases re-run in the concentration series for confirmatory purposes.

Chain of human Protein Kinase C, zeta (PKCz), PRKCZ (gene 5590) (Q05513 whole entry, looked up): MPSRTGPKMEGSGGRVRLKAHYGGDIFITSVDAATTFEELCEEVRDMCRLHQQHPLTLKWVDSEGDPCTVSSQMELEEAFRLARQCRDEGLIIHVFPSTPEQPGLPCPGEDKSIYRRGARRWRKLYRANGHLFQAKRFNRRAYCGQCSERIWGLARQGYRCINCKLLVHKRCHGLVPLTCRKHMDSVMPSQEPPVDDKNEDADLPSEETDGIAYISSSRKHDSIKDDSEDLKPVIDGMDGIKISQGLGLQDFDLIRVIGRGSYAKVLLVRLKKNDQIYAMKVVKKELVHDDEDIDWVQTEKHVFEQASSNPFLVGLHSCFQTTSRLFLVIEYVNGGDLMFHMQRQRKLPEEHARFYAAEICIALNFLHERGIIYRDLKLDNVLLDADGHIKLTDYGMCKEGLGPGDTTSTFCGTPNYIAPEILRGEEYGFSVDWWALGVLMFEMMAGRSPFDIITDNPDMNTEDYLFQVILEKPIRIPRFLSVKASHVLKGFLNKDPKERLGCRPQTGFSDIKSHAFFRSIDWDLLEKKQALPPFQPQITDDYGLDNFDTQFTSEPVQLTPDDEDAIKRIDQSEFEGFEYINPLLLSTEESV

| Compound | outcome |
| --- | --- |
| CCOP(=S)(OCC)Oc1ccc2c(C)c(Cl)c(=O)oc2c1 | inactive |
| S=C1NCCN1 | inactive |
| COCC(C)N(C(=O)CCl)c1c(C)csc1C (stereo not given) | inactive |
| CCCCC(CC)COC(=O)c1ccccc1C(=O)OCC(CC)CCCC (stereo not given) | inactive |
| COC(=O)c1ccccc1S(=O)(=O)NC(=O)N(C)c1nc(C)nc(OC)n1 | inactive |

Source: PubChem BioAssay AID2283193 (EPA ToxCast)
